# Data published in PubChem BioAssay (NCI).
# “And” between values parts separate entries of the source, which are not always exact repeats. Identical values can stand only once. This is part of a sample that, as a whole, favours compounds with a hit. Of some 83,000 tested, about 20% had one in any assay.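 Activity criterion: percent growth below 10, measured after cells in 96-well plates were exposed to a single compound concentration for 48 hours.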 The source made the active and inactive calls.
# Tested on: MCF7 breast
# Test: NCI-60 one-dose screen, 48 h (100 = growth as untreated, 0 = no growth, -100 = all killed)
# Settings: 100 µM
row,SMILES,growth
1,CCN(Cc1ccccc1)c1ccc(/C=C2\COc3ccccc3C2=O)cc1,17.5% (inactive)
2,CC(=O)/C=C/c1ccc(OCc2ccc(C(C)(C)C)cc2)cc1,41.8% (inactive)
3,CC(=O)/C=C/c1ccc(N(CCO)Cc2ccc(C(C)(C)C)cc2)cc1,-55.4% (active)
4,O=C(/C=C/c1cccc(Oc2ccc(Cl)cc2)c1)c1ccccc1,-45.3% (active)
5,COc1ccc(C(=O)/C=C/c2ccc(OCc3cccc(C(F)(F)F)c3)c(OC)c2)cc1OC,6.42% (active)
6,CC(=O)/C=C/c1ccc(OCc2ccc(Cl)cc2)cc1,46% (inactive)
7,COc1ccc(C(=O)/C=C/c2ccc(OCc3ccc(Cl)cc3)cc2)cc1OC,9.31% (active)
8,CC(=O)/C=C/c1ccc(N(C)Cc2ccc(C(C)(C)C)cc2)cc1,-22.6% (active)

# Tested on: HCT-116 colon
# Test: as above
# Settings: 10 µM
row,SMILES,growth
1,CCN(Cc1ccccc1)c1ccc(/C=C2\COc3ccccc3C2=O)cc1,86.1% (inactive)
2,CC(=O)/C=C/c1ccc(OCc2ccc(C(C)(C)C)cc2)cc1,68.9% (inactive)
3,CC(=O)/C=C/c1ccc(N(CCO)Cc2ccc(C(C)(C)C)cc2)cc1,67.2% (inactive)
4,O=C(/C=C/c1cccc(Oc2ccc(Cl)cc2)c1)c1ccccc1,55.9% (inactive)
5,COc1ccc(C(=O)/C=C/c2ccc(OCc3cccc(C(F)(F)F)c3)c(OC)c2)cc1OC,52.3% (inactive)
6,CC(=O)/C=C/c1ccc(N(C)Cc2ccc(C(C)(C)C)cc2)cc1,79.9% (inactive)

# Same assay, conditions: 10 µM unless noted
row,SMILES,growth
1,CCOC(=O)c1ccc(Nc2ncnc3c2cnn3-c2cccc(F)c2)cc1,99.3% (inactive)
2,O=S(=O)(O)c1ccc(N=Nc2ccc(N=Nc3cccc4ccccc34)c(S(=O)(=O)O)c2)cc1,102% (inactive)
3,CC[C@@H]1NC(=O)[C@H]([C@H](O)[C@H](C)C/C=C/c2ccc(CN3C(=O)C(C)=C(C)C3=O)cc2)N(C)C(=O)[C@H](C(C)C)N(C)C(=O)[C@H](CC(C)C)N(C)C(=O)[C@H](CC(C)C)N(C)C(=O)[C@@H](C)NC(=O)[C@H](C)NC(=O)[C@H](CC(C)C)N(C)C(=O)[C@H](C(C)C)NC(=O)[C@H](CC(C)C)N(C)C(=O)CN(C)C1=O,54.8% (inactive)
4,COc1nc(=O)n(C2C=CC(=O)O2)cc1F (stereo not drawn),34.3% (inactive)
5,COc1ccc(-c2csc(NC(=O)CN3CCN(CCO)CC3)n2)cc1NS(=O)(=O)c1cccc2c(N(C)C)cccc12,73.5% (inactive)
6,O=C1/C(=C/c2ccc(-c3cccc(C(F)(F)F)c3)o2)SC(=S)N1CCc1ccc(O)cc1,76% (inactive)
7,BrC1=C(Br)C(Br)(Br)C(Br)=C1Br,65.1% (inactive)
8,OCc1cc(CN2CCCCC2)c(O)c2ncccc12,44.1% (inactive)
9,COc1ccc(C2=C(CN)C(O)NC(=NCC(=O)c3ccc4ccccc4c3)N2)cc1 (stereo not drawn),92.7% (inactive)
10,N#CSc1c[nH]c2ccc(/C=C/C(=O)/C=C(/C=C/c3ccc4[nH]cc(SC#N)c4c3)OB(F)F)cc12,-49.5% (active)
11,COc1ccc(Oc2nc(Nc3ccc(N4CCOCC4)cc3)ncc2NC(=O)c2cc(OC)cc(OC)c2)cc1,87.9% (inactive)
12,COc1ccc2c(c1)oc1c(C)c3c(c(C)c12)C(=O)N(Nc1ccccc1)C3=O,96% (inactive)
13,COc1ccc(/C=C2/C(=O)N=C3N2NC(c2ccccc2)=CN3c2ccccc2)cc1,99.8% (inactive)
14,O=C1/C(=C/c2ccccc2[N+](=O)[O-])Cc2ccccc21,-76.6% (active) and -25.5% (active)
15,COc1ccc2c(c1)CCNC21C(=O)Nc2c(Br)cc(Br)cc21 (stereo not drawn),103% (inactive)
16,O=C(N/N=C/c1ccc(O)cc1O)c1cccc(Nc2ccnc(C(F)(F)F)c2)c1,12.3% (inactive)
17,O=C(c1cccc(Br)c1)N1CCN(c2ccnc3cc(Cl)ccc23)CC1,84.5% (inactive)
18,CCCCCC#CC1OC23CCCCC2C(C#N)(C(=N)O3)C1(C#N)C#N (stereo not drawn),89.2% (inactive)
19,COc1ccc(-c2c[nH]c(C(=O)O)c2-c2cc(OC)c(OC)c(OC)c2)cc1,29.6% (inactive)
20,NC(N)=NC(N)=NCCCc1ccco1,108% (inactive)
21,CN1Cn2c(ccc2C(F)(F)F)C(=O)CS1(=O)=O,94.9% (inactive)
22,CCCc1cc(C(N)=S)ccn1,95.8% (inactive)
23,C#CCn1cnc2cnc(Nc3cccc(NC(=O)CCl)c3)nc21,-30.2% [6.25 µM] (active)
24,CC1=C2[C@@H](CC1)[C@]1(C)O[C@@](C3CC3)(C[C@H]1OC(=O)CO)[C@H]2OC(=O)/C=C/c1ccccc1,89.4% (inactive)
